The campaign covered roughly 13,000 compounds. About 3,200 (25%) showed an effect of 50% or more. Some of the results follow.
Tested on: P. falciparum stage V gametocytes
Parameters: BacTiter-Glo ATP luminescence viability of purified stage V gametocytes in 384-well plates, per cent inhibition versus DMSO
Conditions: 48 h, 5 µM; inhibitor

Compound | % Inhibition [%]
Cc1[nH]c(C)c(-c2ccc(-c3ccc(Cl)cc3)nc2)c(=O)c1Br [TCMDC-136159] | 67.06
CCCCOc1ccc(C(O)C(CN2CCCCC2)c2ccccc2)cc1 (stereo not drawn) [TCMDC-124252] | 4.712
CC(C)C1CCc2nc(N)nc(N)c2C1 (stereo not drawn) [TCMDC-137947] | 0.4281
COc1cc(F)c2ncc(Cl)c([C@@H](O)CN3CCC(NCc4ccc5c(n4)NC(=O)CO5)CC3)c2c1 [TCMDC-135488] | 20.51
CCCN1CCN(c2ccc(NS(=O)(=O)c3ccc(C(=O)Nc4ccc(Cl)cc4)cc3)cc2)CC1 [TCMDC-136351] | 71.9
CCOC(=O)C1=C(C)NC(Cn2ccnc2)=C(C(=O)OCC)C1c1ccc(C(C)(C)C)cc1 (stereo not drawn) [TCMDC-138170] | 12.53
c1cncc(CN2CCN(Cc3ccc(-c4ccc(-c5nc6ccccc6[nH]5)s4)cc3)CC2)c1 [TCMDC-136765] | 62.12
CCN1CC=C(c2c[nH]c3ccccc23)CC1 [TCMDC-124447] | -15.41
CC(=O)Nc1ccc(CN2Cc3ccc(NC(=O)Nc4ccc(Oc5ccccc5)cc4)cc3C2)s1 [TCMDC-141756] | -76.53
Cc1cc(N[C@@H](CC(C)C)C(=O)NCCOc2ccccc2)nc(NCCc2ccc(F)cc2)n1 [TCMDC-134795] | 47.6
Cc1cc(N[C@@H](CC(C)C)C(=O)NCCc2ccccc2)nc(NCCc2cccs2)n1 [TCMDC-134816] | 67
O=C(O)C(F)(F)F.O=C1CCCN1CCCNCc1cccc(-c2ccc(-c3nc4cc(C(F)(F)F)ccc4[nH]3)s2)c1 [TCMDC-132757] | -29.57
CCNc1cc(C(=O)N[C@@H](Cc2ccccc2)[C@H](O)CNC23CCC(CC2)CC3)cc(N2CCCCS2(=O)=O)c1 [TCMDC-135390] | 43.97
O=C(N[C@@H](CC1CCCCC1)C(=O)NC1CCCc2ccccc21)c1ccc(O)c(-c2ccc(Cl)c(Cl)c2)c1 (stereo partly drawn) [TCMDC-140869] | 28.8
Cc1nc(N)nc(N)c1-c1cc(Cl)c(N)c(Cl)c1 [TCMDC-137386] | -88.48
CN1CCN(c2nsc3ccc(-c4ccc(OCCN5CCCC5)cc4)cc23)CC1 [TCMDC-133436] | 111.5
COc1ccc(CNC2CCN(C)CC2)cc1-c1ccc(S(=O)(=O)NCCc2ccccn2)c(F)c1 [TCMDC-132264] | 102.9
COc1ccc2nccc([C@@H](O)CN3CCC(NC(=O)/C=C/c4cc(F)cc(NC(C)=O)c4)CC3)c2c1 [TCMDC-141030] | -4.964
Cc1cc(N(C)C)nc(Nc2ccc(NC(=O)C(C)Oc3ccccc3)cc2)n1 (stereo not drawn) [TCMDC-124974] | 7.49
NCc1ccc(CNCc2ccc(-c3ccc(-c4nc5ccc(F)cc5[nH]4)cc3)cc2)cc1 [TCMDC-132810] | 33.23
C#CCCC(=O)Nc1cccc(-c2cccc(-c3nc4ccc(C(F)(F)F)cc4[nH]3)c2)c1 [TCMDC-136856] | 5.566
O=C(Nc1ccc(I)cc1)N1CCc2sccc2C1CN1CCCCC1 (stereo not drawn) [TCMDC-136648] | -39.22
O=C(Nc1cccc(CN2CCN(Cc3ccc(O)cc3)CC2)c1)c1cccc(C(F)(F)F)c1 [TCMDC-141885] | -19.52

Compound | % Inhibition [%]
Cc1cccc(CNc2nc(C)cc(NCCC(=O)Nc3ccccc3)n2)c1 [TCMDC-134885] | 25.97
COc1cc(C(=O)NC2CCN(Cc3ccccc3)CC2)ccc1-c1cc2cc(Cl)c(Cl)cc2[nH]1 [TCMDC-141286] | 1.884
Cn1ncc2c3c(CCN4CCC(NCc5cc6c(cn5)OCCO6)CC4)c(Cl)cnc3ccc21 [TCMDC-136008] | 9.388
COc1ccc(CCNCC(O)c2cccc(Br)c2)c(Cl)c1OC (stereo not drawn) [TCMDC-125478] | 12.88
Cc1cccc2nc(-c3cccc(-c4ccc(CN5CCC(C(N)=O)CC5)cc4)c3)[nH]c12.O=C(O)C(F)(F)F [TCMDC-132697] | 21.78
Cc1nn(-c2cccc(Cl)c2)c2c1C(C(=O)c1ccc3c(c1)OCO3)CC(=O)N2 (stereo not drawn) [TCMDC-124734] | 53.61
FC(F)(F)c1cnc(Sc2nnc(-c3ccncc3)o2)c(Cl)c1 [TCMDC-123767] | 83.92
O=C(c1cccc(-c2ccc(-c3nc4cc(F)ccc4[nH]3)s2)c1)N1CCCCC1CN1CCC(O)C1 (stereo not drawn) [TCMDC-132343] | -28.04
CCOC(=O)NC1=NC(C)(C)N(OCc2ccc(Cl)c(Cl)c2)C(NC(=O)OCC)=N1 [TCMDC-131729] | 1.326
CC(CN)OCn1cnc2c(N)ncnc21 (stereo not drawn) [TCMDC-137691] | 4.807
COc1ccc(-c2nnc(Sc3ccc(C#N)c([N+](=O)[O-])c3)n2CC(C)C)cc1 [TCMDC-135584] | 36.77
O=C(Nc1ccc(C(F)(F)F)cc1)Nc1ccccc1N1CCNCC1 [TCMDC-133726] | 29.85
CN(CCS(C)(=O)=O)Cc1ccc(-c2ccc3ncnc(Nc4ccc(OCc5cccc(F)c5)c(Cl)c4)c3c2)o1 [TCMDC-138629] | -22.68
COc1cc2c(cc1NC(=O)CN1CCN(C(=O)c3ccco3)CC1)oc1ccccc12 [TCMDC-123712] | 37.25
Oc1ccc(CCNc2nc(NCc3ccccc3-c3ccc(C(F)(F)F)cc3)nc(NC3CCNCC3)n2)cc1 [TCMDC-133387] | 26.8
NC(=O)c1ccc(-c2ccc3ccnc(N)c3c2)cc1 [TCMDC-133429] | 50
Nc1cccc(CNCc2cccc(-c3csc(-c4nc5ccccc5[nH]4)c3)c2)c1 [TCMDC-132925] | -31.54
CC(C)C(NC(=O)Cc1cccc2ccccc12)C(=O)Nc1cccc(C#N)c1 (stereo not drawn) [TCMDC-125329] | -6.888
COc1ccc(NC(=O)Nc2ccc(-c3ccc(-c4nc5cccc(C)c5[nH]4)s3)cc2)cc1 [TCMDC-133243] | -2.294
COc1ccc(CCN(C)CCCN2CCC(NC(=O)c3cccc4c(=O)c5ccccc5sc34)CC2)cc1OC [TCMDC-131966] | 103.2
O=c1cc(NCCCNCc2cc(Cl)cc(Cl)c2OCc2ccc(Cl)cc2)[nH]c2ccccc12 [TCMDC-139604] | -52.63
O=C(Nc1cccc(CN2CCN(C(=O)c3cccc(Cl)c3)CC2)c1)c1cccs1 [TCMDC-136326] | 0.1034
